Test results as given in ChEMBL document CHEMBL3988442, “University of Dundee, Small-Polar-MMV Screening Library” (2021).
For some of these results: Measured potencies and affinities stand elsewhere.

Key:
Set-up in all cases: scale not given: direction of the effect not stated beside the values
[1] = target: Protein translocase subunit SecA (Escherichia coli (strain K12)) (UniProt P10408); test: Assay to Identify E. coli SecA ATPase Inhibitors; assay type: functional; conditions: 30 µM
[2] = target: T1, Ubiquitin-activating enzyme e1, putative (Leishmania donovani (strain BPK282A1)) (UniProt E9BSI1); test: Leishmania donovani Ubiquitin Activating Enzyme (LdE1); assay type: functional; conditions: 30 µM
T1 sequence (whole entry): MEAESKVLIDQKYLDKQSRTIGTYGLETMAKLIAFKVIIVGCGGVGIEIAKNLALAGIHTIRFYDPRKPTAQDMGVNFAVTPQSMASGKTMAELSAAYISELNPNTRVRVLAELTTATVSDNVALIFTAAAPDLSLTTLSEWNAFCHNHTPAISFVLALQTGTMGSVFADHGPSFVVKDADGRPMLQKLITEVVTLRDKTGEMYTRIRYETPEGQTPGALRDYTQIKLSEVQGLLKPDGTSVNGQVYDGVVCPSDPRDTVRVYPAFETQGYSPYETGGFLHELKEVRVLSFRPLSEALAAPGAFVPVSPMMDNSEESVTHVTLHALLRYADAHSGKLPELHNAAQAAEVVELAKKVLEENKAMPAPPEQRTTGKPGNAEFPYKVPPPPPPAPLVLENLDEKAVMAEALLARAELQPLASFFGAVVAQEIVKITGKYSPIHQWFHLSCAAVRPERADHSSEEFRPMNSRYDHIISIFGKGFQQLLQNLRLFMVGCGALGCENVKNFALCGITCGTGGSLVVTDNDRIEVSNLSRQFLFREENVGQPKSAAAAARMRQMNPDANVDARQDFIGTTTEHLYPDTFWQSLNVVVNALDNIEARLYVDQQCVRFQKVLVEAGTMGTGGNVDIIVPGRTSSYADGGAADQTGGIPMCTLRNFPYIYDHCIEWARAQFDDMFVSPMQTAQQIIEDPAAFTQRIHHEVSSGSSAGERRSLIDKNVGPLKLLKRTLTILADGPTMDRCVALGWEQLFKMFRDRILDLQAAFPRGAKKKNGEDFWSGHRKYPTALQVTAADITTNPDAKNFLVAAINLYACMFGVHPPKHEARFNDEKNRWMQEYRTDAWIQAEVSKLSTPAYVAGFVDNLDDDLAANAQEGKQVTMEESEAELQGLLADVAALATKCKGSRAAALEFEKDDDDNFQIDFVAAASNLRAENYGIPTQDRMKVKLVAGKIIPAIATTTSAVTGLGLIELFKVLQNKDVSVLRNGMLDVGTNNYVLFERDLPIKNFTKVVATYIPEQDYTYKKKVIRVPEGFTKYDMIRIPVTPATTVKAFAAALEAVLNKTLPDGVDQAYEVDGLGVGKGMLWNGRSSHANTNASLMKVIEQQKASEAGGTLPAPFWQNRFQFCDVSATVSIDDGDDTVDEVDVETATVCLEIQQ

[3] = target: T2, Aspartate--tRNA(Asp/Asn) ligase (Mycobacterium tuberculosis (strain ATCC 25618 / H37Rv)) (UniProt P9WFW3); test: Assay for Asp RNA synthetase-1 from Mycobacterium tuberculosis; assay type: functional; conditions: 30 µM; further: in the data most compounds retested in dose-response had high values
T2 sequence (whole entry): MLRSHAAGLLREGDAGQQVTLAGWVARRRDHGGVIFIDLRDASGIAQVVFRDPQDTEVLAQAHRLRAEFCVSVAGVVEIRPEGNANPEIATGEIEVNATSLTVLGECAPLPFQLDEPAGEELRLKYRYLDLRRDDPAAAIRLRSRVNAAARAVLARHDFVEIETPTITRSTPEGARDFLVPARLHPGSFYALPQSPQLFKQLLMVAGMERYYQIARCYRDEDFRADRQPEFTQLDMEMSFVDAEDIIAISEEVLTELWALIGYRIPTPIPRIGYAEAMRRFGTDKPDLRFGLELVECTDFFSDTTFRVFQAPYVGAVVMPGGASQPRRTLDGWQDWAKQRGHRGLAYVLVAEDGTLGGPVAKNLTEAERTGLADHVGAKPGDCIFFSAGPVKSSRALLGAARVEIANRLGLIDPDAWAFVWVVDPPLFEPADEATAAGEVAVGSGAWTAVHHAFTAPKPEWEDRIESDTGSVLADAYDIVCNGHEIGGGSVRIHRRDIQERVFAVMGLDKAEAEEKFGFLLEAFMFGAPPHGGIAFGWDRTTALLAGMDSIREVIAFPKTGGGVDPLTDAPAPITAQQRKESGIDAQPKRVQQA

[4] = target: AMP-activated protein kinase, AMPK (Homo sapiens) (UniProt P54646+O43741+P54619+Q9UGJ0+Q9Y478+Q13131+Q9UGI9); test: AMP-dependent Kinase enzyme assay. An in vitro enzyme assay that detects ADP turnover that is directly proportional to AMPK activity. This uses naive AMPK that is activated during the assay with MK-8722; assay type: functional; conditions: 30 µM
[5] = target: Sialic acid-binding Ig-like lectin 9 (Homo sapiens) (UniProt Q9Y336); test: Hs-Siglec9 ALPHAscreen SOP 20170721; conditions: 10 µM
Sequence of Sialic acid-binding Ig-like lectin 9 (Homo sapiens) (Q9Y336 whole entry): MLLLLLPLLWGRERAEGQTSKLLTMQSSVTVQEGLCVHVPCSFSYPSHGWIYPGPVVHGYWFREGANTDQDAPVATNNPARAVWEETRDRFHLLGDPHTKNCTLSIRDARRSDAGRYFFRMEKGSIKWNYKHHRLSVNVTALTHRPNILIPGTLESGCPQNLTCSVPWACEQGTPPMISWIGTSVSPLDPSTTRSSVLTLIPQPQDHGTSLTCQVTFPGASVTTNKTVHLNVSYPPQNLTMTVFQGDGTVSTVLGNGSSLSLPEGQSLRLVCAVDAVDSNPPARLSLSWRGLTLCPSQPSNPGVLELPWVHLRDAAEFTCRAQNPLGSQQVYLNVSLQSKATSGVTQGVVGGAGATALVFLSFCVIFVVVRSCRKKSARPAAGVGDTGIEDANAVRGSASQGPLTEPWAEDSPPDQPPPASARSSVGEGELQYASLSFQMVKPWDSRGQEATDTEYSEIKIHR

[6] = test system: Trypanosoma cruzi; test: Trypanosoma cruzi phosphomannomutase and mannose-1-phosphate guanylyltransferase assay; assay type: functional; conditions: 10 µM
[7] = target: T3, Arginase-2, mitochondrial (Homo sapiens) (UniProt P78540); test: in vitro enzyme assay to detect the production of urea directly proportional to the activity of Arginase II; assay type: functional; conditions: 33.3 µM; further: in the data most compounds retested in dose-response had high values
T3 sequence (whole entry): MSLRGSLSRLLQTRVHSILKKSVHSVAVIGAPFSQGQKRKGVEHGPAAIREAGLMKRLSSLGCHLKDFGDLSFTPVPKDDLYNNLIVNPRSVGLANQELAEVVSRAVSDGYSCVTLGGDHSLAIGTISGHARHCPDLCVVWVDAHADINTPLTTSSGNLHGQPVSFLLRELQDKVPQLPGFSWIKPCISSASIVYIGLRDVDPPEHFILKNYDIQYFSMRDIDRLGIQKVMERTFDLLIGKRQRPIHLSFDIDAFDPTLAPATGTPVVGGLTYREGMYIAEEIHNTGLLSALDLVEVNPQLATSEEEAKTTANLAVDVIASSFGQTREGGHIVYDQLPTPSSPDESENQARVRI

[8] = target: T4, Proteasome subunit beta (Trypanosoma cruzi) (UniProt O96673); test: Trypanosoma cruzi proteasome chymotrypsin-like activity (TcProtChymo) assay.; further: in the data most compounds retested in dose-response had high values; assay type: functional; conditions: 9.37 µM
T4 sequence (whole entry): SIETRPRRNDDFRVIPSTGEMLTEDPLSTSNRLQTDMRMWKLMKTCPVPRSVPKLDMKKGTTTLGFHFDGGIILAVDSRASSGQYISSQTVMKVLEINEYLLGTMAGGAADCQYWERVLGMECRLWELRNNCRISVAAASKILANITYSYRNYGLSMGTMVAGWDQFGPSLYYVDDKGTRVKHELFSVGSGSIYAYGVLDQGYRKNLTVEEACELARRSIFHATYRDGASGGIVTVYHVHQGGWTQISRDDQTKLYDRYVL

[9] = species: Homo sapiens; test: To identify inhibition of the IFN signalling (Jak-Stat) pathway via expression of an eGFP reporter gene under the control of an IFN-stimulated response element (ISRE) containing MxA promoter.; assay type: functional; conditions: 30 µM
[10] = target: Shiga toxin 2 (Escherichia coli O157:H7) (UniProt P09385+P09386); test: E. coli 0.157:H7 Shiga Toxin SOP - stx2 screening assay; assay type: functional; conditions: 30 µM
[11] = target: T5, Tyrosyl-tRNA synthetase, putative (Trypanosoma cruzi (strain CL Brener)) (UniProt Q4DSP6); test: Trypanosoma cruzi tyrosyl tRNA synthetase (TcYRS) _High Tyrosine SOP; assay type: functional; conditions: 30 µM; further: in the data most compounds retested in dose-response had high values
T5 sequence (whole entry): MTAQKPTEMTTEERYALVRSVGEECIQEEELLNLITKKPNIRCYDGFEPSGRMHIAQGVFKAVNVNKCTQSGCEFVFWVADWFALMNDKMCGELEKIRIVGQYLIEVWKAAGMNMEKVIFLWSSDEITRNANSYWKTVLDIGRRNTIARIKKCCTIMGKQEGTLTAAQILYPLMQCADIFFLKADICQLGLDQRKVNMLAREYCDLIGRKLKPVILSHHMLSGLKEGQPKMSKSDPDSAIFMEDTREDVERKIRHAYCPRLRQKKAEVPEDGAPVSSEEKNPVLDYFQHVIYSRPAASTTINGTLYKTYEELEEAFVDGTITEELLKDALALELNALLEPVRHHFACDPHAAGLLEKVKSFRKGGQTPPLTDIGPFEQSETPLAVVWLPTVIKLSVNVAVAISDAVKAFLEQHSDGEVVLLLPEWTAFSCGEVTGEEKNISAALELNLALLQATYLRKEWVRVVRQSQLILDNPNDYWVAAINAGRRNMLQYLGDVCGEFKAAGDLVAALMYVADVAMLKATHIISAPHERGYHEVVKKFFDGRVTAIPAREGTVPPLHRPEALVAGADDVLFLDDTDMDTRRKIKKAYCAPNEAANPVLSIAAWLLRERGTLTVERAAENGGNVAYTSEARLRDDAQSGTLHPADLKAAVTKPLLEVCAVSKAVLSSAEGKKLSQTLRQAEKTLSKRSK

[12] = target: T5, Tyrosyl-tRNA synthetase, putative (Trypanosoma cruzi (strain CL Brener)); test: Trypanosoma cruzi tyrosyl tRNA synthetase (TcYRS) SOP; assay type: functional; conditions: 30 µM
[13] = target: Chromo domain-containing protein 1 (Saccharomyces cerevisiae (strain ATCC 204508 / S288c) (Baker's yeast)) (UniProt P32657); test: ScCHD-1 Enzyme Inhibition Assay; assay type: functional; conditions: 30 µM; further: in the data most compounds retested in dose-response had high values
Sequence of Chromo domain-containing protein 1 (Saccharomyces cerevisiae (strain ATCC 204508 / S288c) (Baker's yeast)) (P32657 whole entry, the tested form may be a part): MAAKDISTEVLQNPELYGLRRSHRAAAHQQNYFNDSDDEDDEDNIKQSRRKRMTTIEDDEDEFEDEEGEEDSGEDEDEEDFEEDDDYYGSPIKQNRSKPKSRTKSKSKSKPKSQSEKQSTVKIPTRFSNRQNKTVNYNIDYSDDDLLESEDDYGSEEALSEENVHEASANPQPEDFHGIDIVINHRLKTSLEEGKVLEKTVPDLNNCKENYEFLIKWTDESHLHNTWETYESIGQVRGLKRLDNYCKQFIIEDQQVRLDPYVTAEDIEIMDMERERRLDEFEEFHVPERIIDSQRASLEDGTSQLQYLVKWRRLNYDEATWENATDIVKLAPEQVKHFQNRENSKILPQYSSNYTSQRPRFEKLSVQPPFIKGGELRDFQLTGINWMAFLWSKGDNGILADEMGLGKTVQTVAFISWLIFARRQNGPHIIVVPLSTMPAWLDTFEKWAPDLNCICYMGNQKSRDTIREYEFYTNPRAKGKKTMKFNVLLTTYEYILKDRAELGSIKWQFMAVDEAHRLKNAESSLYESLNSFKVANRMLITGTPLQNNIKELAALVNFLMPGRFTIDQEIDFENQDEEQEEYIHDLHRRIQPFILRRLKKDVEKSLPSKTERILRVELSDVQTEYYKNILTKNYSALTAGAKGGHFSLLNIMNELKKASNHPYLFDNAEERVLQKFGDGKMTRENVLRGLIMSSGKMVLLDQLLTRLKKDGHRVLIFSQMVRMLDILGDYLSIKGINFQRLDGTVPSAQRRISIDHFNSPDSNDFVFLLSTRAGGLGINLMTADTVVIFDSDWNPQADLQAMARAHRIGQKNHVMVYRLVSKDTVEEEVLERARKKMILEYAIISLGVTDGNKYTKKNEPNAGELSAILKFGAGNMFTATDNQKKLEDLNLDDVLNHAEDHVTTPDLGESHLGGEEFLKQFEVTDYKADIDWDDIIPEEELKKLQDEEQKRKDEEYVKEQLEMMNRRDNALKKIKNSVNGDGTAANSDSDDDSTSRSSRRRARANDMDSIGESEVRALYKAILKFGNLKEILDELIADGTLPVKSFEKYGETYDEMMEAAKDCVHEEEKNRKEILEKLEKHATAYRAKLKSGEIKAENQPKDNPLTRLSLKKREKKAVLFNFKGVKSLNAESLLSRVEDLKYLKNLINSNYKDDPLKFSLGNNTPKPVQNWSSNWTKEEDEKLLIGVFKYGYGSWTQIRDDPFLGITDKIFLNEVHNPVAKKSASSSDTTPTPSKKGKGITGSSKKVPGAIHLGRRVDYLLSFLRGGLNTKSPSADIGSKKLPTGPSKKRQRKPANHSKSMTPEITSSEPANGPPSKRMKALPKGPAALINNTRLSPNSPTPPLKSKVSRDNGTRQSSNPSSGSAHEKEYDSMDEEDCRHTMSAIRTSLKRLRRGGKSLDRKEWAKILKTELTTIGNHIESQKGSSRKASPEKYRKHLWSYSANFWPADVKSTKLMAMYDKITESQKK

Sequence of Protein translocase subunit SecA (Escherichia coli (strain K12)) (P10408 whole entry): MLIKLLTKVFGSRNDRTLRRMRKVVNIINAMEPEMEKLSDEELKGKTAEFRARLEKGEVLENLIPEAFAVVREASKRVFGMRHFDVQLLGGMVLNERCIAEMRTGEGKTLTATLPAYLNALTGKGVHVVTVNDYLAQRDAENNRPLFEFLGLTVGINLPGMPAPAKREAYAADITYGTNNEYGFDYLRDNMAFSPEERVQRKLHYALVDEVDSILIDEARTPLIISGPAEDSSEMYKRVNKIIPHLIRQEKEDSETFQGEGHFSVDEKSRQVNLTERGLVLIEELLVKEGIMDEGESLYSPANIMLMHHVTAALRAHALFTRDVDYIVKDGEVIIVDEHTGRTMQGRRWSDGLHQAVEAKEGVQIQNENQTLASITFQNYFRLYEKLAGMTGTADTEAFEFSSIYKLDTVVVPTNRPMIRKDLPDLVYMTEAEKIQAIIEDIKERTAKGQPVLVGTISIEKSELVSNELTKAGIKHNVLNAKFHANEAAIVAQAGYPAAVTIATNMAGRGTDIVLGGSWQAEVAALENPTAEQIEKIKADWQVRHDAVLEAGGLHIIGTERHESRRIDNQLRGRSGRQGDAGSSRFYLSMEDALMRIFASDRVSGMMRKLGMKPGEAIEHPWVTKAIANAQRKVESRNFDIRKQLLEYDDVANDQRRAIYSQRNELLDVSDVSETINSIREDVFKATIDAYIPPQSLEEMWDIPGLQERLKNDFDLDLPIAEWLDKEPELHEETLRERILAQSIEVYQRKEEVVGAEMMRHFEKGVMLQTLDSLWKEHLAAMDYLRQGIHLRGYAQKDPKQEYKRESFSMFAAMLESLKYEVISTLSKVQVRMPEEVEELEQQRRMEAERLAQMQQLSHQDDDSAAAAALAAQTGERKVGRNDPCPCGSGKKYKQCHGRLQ

SMILES | Percent Effect [1] [%] | Percent Effect [2] [%] | Percent Effect [3] [%] | Percent Effect [4] [%] | Percent Effect [5] [%] | Percent Effect [6] [%] | Percent Effect [7] [%] | Percent Effect [8] [%] | Percent Effect [9] [%] | Percent Effect [10] [%] | Percent Effect [11] [%] | Percent Effect [12] [%] | Percent Effect [13] [%]
CN1CCCC(Cc2cncc(Br)c2)CC1 (stereo not given) | -3.64 | 1.35 | -6.03 | 13.7 | -1.84 | 5.73 | 0.232 | 9.05 | -10.1 | -7.14 | 20.4 | 22.1 | -20.8
c1cncc(OC[C@@H]2CCC[C@@]23CNCCO3)c1 | -5.75 | 8.11 | 1.15 | 89.4 | -7.32 | -6.75 | -3.5 | 13.1 | 9.54 | -12.4 | -3.24 | 0 | -2.43
CN1CCC2(COCc3cnc(N4CCOCC4)nc32)C1 (stereo not given) | -1.86 | -1.33 | -1.51 | 5.52 | 4.35 | -1.18 | -0.528 | 5.36 | -2.62 | -6.09 | 0 | -5.13 | -1.41
O=C1CC2(CCN(CC3CC3)C2)CN1c1cccnc1 (stereo not given) | -0.0321 | 8.11 | 1.57 | -3.31 | 8.46 | -5.18 | 7.2 | 11.4 | -22.5 | -25.7 | 10.8 | 11.1 | -7.21
c1cc(CO[C@@H]2CC[C@H]3[C@H]2OCCN3Cc2ccoc2)ccn1 | -1.76 | 13.5 | 9.49 | 9.36 | -7.31 | -1.66 | 2.23 | 27.1 | 33.2 | 1.68 | 1.08 | 10.3 | 1.36
c1cncc(N2CCCC3(CN(Cc4cccs4)CCO3)C2)c1 (stereo not given) | -4.82 | 8.11 | 1.48 | -14.4 | -11.3 | -4.2 | -1.59 | 8.12 | 29.1 | 1.28 | -1.08 | 5.13 | -3.66
Cc1nc(CN2CCOCC3(CCN(c4ncccn4)C3)C2)cs1 (stereo not given) | -4.37 | 10.8 | 2.24 | 2.91 | -0.742 | 1.17 | 3.75 | 6.68 | -5.73 | -14.6 | 13.9 | 11 | -4.52
Cc1noc(C)c1CN1CC[C@H]2C[C@@H](c3ccncn3)O[C@@H]2C1 | -2.74 | 8.11 | -3.25 | 5.49 | 1.24 | 5.57 | -2.87 | 14.2 | 17.1 | 5.98 | 2.16 | 17.9 | 2.76
c1ccc(O[C@H]2CC[C@H]3[C@H]2OCCN3Cc2nccs2)nc1 | -1.17 | -5.2 | 5.47 | -3.9 | 10.1 | 7.57 | -41.4 | 13.6 | 21 | -14.7 | 3.23 | 8.64 | -5.68
CC(C)CN1CCC2(CC1)C(=O)Nc1ccc(C(=O)N(C)C)cc12 | -4.79 | 5.41 | -0.578 | -2.95 | -1.19 | -3.81 | 0.248 | 8.67 | 7.43 | 5.38 | 4.3 | 8.64 | -2.28
